Screening data from PubChem.
ATXN2 expr inh: Primary qHTS for Inhibitors of ATXN expression; HEK-293 ATXN2-luciferase reporter, luminescence, 24 h; Potency, µM (titrated, usually from 57 µM), for inactives: top-dose activity change, negative = inhibition, most hits filed as inhibitors; 360,000 tested, 0.72% active; further: on the % scale 0 is the no-effect control and ±100 the full control effect; nearly all actives have a fitted effect of over 55% in size
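ATXN2-luciferase reporter cells (luciferase flanked by upstream and downstream ATXN2 gene portions) were treated 24 h at 37 °C with compounds at up to 57 uM. SteadyGlo luminescence gave expression; GF-AFC fluorescence gave viability.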
Nrf2 activator: qHTS of Nrf2 Activators; AREc32 ARE-luciferase reporter (MCF7-derived line), luminescence, 24 h; Potency, µM (highest dose often 46.1 µM), inactives show at the highest dose activation, most hits filed as activators; 410,000 tested, 0.31% active; AID 624171, 2012; further: % of control where 0% means no effect; nearly all actives have a fitted effect of over 65% in size
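Cells of the AREc32 ARE-luciferase line are plated in OPTI-MEM containing 5% FBS and left overnight at 37 deg C. Compounds are pinned in, incubation continues 24 hr, and firefly luciferase signal is then measured.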
Nrf2 block: Nrf2 qHTS screen for inhibitors; A549 ARE-Fluc reporter, luciferase luminescence, 18-24 h; Potency, µM (highest dose often 46 µM), inactives show at the highest dose activity change, negative = inhibition, hits mostly inhibitors; 360,000 tested, 2.1% active; AID 504444, 2011; further: on the % scale 0 is the no-effect control and ±100 the full control effect; nearly all actives have a fitted effect of over 60% in size
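Two sequential reads on A549 ARE_Fluc cells exposed to compound for 18-24 h: a CellTiter-Fluor fluorescence read for viability, then a luciferase luminescence read for Nrf2/ARE activity.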
A549 viability: Nrf2 qHTS screen for inhibitors: counterscreen for cytotoxicity; A549 ARE-Fluc cells, CellTiter-Fluor viability, 18-24 h; Potency, µM (highest dose often 46 µM), for inactives: at the highest dose activity change, negative = cytotoxicity, hits mostly inhibitors; 390,000 tested, 0.16% active; AID 504648, 2011; further: on the % scale 0 is the no-effect control and ±100 the full control effect
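Cytotoxicity counterscreen: CellTiter-Fluor fluorescence was measured in A549 ARE_Fluc cells after 18-24 h of compound exposure in a concentration series. The subsequent BugLite luminescent read reports ARE-luciferase activity.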
ATXN viability: Viability Counterscreen for Primary qHTS for Inhibitors of ATXN expression; S2 cells (HEK-293 line with an ATXN2-luciferase reporter) viability, CellTiter-Fluor protease fluorescence, 24 h; Potency, µM (top dose mostly 56.7 µM), usual class: cytotoxic; 400,000 tested, 0.49% active; further: nearly all actives have a fitted effect of over 40% in size
Numbers without * were called inactive; i = inactive; ? = inconclusive; . = not tested or not shown; ! = not active in a repeat; [ ] = dose if it differs, or a comment. Most compounds without a hit are left out; they make up all but 2.9% or so of the library. The call rests on the fitted dose curve; in most records, active means well fitted curve in the direction sought with a large enough effect; inconclusive means small, poorly fitted or top-dose-only effect, or another doubt; inactive means no such curve, though single readings can be large; an effect the other way counts as inactive or inconclusive. Potency means the concentration at half of the fitted maximal effect.

SMILES | ATXN2 expr inh | Nrf2 activator | Nrf2 block | A549 viability | ATXN viability
Cc1ccc(NC(=O)C2CCCN(c3ncnc4onc(C)c34)C2)c(Cl)c1 (stereo not drawn) | -15% | 1% | 26µM* | -11% | i
COC(=O)C1=C(c2cccc(OCc3ccccc3)c2)C[C@@H]2CC[C@H]1N2C(=O)NCCCc1ccccc1 | -32% | 0% | 21µM* | -17% | ?
Clc1ccc(C(Cn2ccnc2)OCc2csc3c(Cl)cccc23)c(Cl)c1 (stereo not drawn) | 22µM* | 4% | ? | ? | .
c1ccc(-c2cc(-c3ccccc3)[n+](-c3ccccc3)c(-c3ccccc3)c2)cc1 | 8.9µM* | -3% | ? | ? | .
O=S(=O)(c1ccc(O)cc1)c1ccc(O)cc1 | 4% | 0% | -3% | -1% | i
CSc1ccc(CN2CCN(C(=O)COc3ccc(C)cc3)CC2)cc1 | -21% | 3% | 21µM*! | 0% | i
Cc1ccc(NC(=O)c2ncn(CC(=O)NCc3ccc4c(c3)OCO4)n2)cc1C | 10% | 3% | ? | -3% | i
Cn1c(NN=O)nc2ccccc21 | ? | 1%[9.22 µM] | ? | ? | 14µM*
C[C@H]1[C@H](OC(=O)CCC(=O)NCc2ccc(C(=O)O)cc2)O[C@@H]2O[C@@]3(C)CC[C@H]4[C@H](C)CC[C@@H]1C24OO3 | -30% | 11% | 21µM* | 21µM* | i
COC(=O)C1=C(c2cc3ccccc3s2)C[C@@H]2CC[C@H]1N2C(=O)N1CCC(C)CC1 | -12% | 0% | 26µM* | -9% | i
Cn1c(O)c(C(=Nc2ccccc2)SCc2ccc(Cl)cc2)c(=O)n(C)c1=O | . | 16% | 23µM* | ? | i
O=c1[nH]c2ccccc2n1C1CCN(C(c2cc3ccccc3o2)c2nnnn2Cc2ccccc2)CC1 (stereo not drawn) | 20µM* | -4% | . | . | .
COc1ccc(CN2Cc3cnnn3-c3ccccc3C2C#N)cc1 (stereo not drawn) | ? | -3% | 7% | 0% | .
CCOc1ccc(CCNC(=O)c2cc3c(-c4ccc(OC)c(OC)c4)nn(C)c3s2)cc1OCC | ? | -1% | 13µM* | -9% | ?
Cn1c(O)c(C(=N)COc2ccccc2)c(=O)n(C)c1=O | 22% | 0% | ? | ? | i
COc1cccc(C(=O)CCN[C@@H](C)[C@H](O)c2ccccc2)c1 | ? | . | . | . | 32µM*!
Oc1ccc2c3c1O[C@H]1[C@@H](O)C=C[C@H]4[C@@H](C2)NCC[C@@]341 | 53%[116 µM] | . | . | . | ?
CC(=O)Nc1cc(-c2cccc(C(=O)N(C)C)c2)cn2c(-c3cccc(C(F)(F)F)c3)cnc12 | 0% | 3% | . | . | ?
O=C1c2ccccc2-c2cc3ccccc3cc21 | 75% | 3.2µM* | ? | -2% | ?
O=C1C(I)=CC(=C(c2cc(I)c(O)c(I)c2)c2ccccc2C(=O)O)C=C1I | 9% | . | . | . | ?
CC(C)(C)NCC(O)c1cc(Cl)c(N)c(Cl)c1 (stereo not drawn) | -9% | 0% | 7% | -6% | ?
CC1OC(OC2C(O)CC(OC3C(O)CC(OC4CCC5(C)C(CCC6C5CCC5(C)C(C7=CC(=O)OC7)C(O)CC65O)C4)OC3C)OC2C)CC(O)C1O (stereo not drawn) | 0.32µM* | 0% | 0.092µM* | ? | ?
COc1cccc2c1cc([N+](=O)[O-])c1c(C(=O)O)cc3c(c12)OCO3 | ? | -1% | 12µM* | ? | ?
N[C@@H](Cc1ccc(N(CCCl)CCCl)cc1)C(=O)O | 5.4µM*! | 1% | -20% | -10% | ?
COc1ccc(C(c2nnnn2-c2c(C)cccc2C)N2CCC(n3c(=O)[nH]c4ccccc43)CC2)cc1 (stereo not drawn) | ? | -1% | . | . | ?
SMILES | ATXN2 expr inh | Nrf2 activator | Nrf2 block | A549 viability | ATXN viability
CCOc1ccc(NC(=O)c2ccc(NC(=O)COC(=O)Cc3ccccc3)cc2)cc1 | 4%[11.3 µM] | 2% | ? | 8% | i
CCC(=NCCc1ccccc1)c1c(O)n(C)c(=O)n(C)c1=O | . | 1% | 21µM* | 2% | i
CCOC(=O)C(c1c(O)c2ccccc2oc1=O)c1c(O)c2ccccc2oc1=O | 1% | . | . | . | i
C[C@]12CC[C@@H]3c4ccc(OC(=O)N(CCCl)CCCl)cc4CC[C@H]3[C@@H]1CC[C@@H]2OP(=O)(O)O | 13% | . | . | . | ?
O=C1NC[C@H](CCCCN2C[C@@H](Cc3ccccc3)N(CC3CCCCC3)C(=O)C2=O)N(CCC2CCCCC2)C1=O | -34% | 0% | . | . | ?
O=C1NC2C(=CC(O)C(O)C2O)c2cc3c(cc21)OCO3 (stereo not drawn) | 0.95µM* | -2% | 2.1µM* | ? | ?
C[C@H]1CNCCc2ccc(Cl)cc21 | -16% | . | . | . | i
CC(Cc1ccc2c(c1)OCO2)NO (stereo not drawn) | -22%[116 µM] | . | . | . | i
CC(C)c1ccc(NC(=O)Cn2c(=O)oc3cc(S(=O)(=O)N4CCCC4)ccc32)cc1 | -37% | -1% | 21µM* | -11% | i
O=C1/C(=C/c2ccccc2)C[C@@]2(O)[C@H]3Cc4ccc(O)c5c4[C@@]2(CCN3CC2CC2)C1O5 (stereo partly drawn) | 3.5µM* | -4% | 12µM* | ? | 7.1µM*
CCC(C)OC(=O)c1c(N)n(Cc2cccs2)c2nc3ccccc3nc12 (stereo not drawn) | ? | -1% | ? | ? | i
CCC(=NCc1ccco1)c1c(O)n(C)c(=O)n(C)c1=O | . | 7% | ? | -10% | i
Cc1c(C(=O)NCc2nccs2)cnn1-c1ncc2c(n1)-c1ccccc1CC2 | . | . | . | . | i
Clc1cccc(N2Cc3cc(-c4ccccc4)ccc3-n3nncc3C2)c1 | 22µM* | -1% | . | . | .
CCOc1ccc(CCNC(=O)c2ccc(CS(=O)(=O)c3ccccc3C)o2)cc1OCC | -35% | 4% | ? | -5% | i
CCN(CC(=O)Nc1ccccc1C(F)(F)F)C(=O)CCSc1ccc(F)cc1 | -13% | 2% | ? | -17% | i
O=Cc1cn(Cc2ccc(F)cc2)c2ccccc12 | 14µM* | 0% | ? | 2% | i
CCOC(=O)[C@]12Cc3cc4ccccc4cc3[C@H]1N(Cc1ccccc1)C(=O)c1cc(OC)ccc12 | 20µM* | -4% | . | . | 32µM*
CCOC(=O)c1cc2cc(OC)ccc2n1C1CCN(Cc2ccccc2)CC1 | 21% | 4% | . | . | i
